# According to PubChem BioAssay (Tox21):
# Values joined by “and” are separate entries in the source; they are usually repeats but may differ in a detail not shown here. Identical values can stand only once. Inconclusive results are not listed. Where a call stands in place of a potency, no number is given. More than one record can exist for a structure, and the calls need not agree. Active and inactive are the calls of the source. Calls follow the shape of the dose curve; as a rule, active = well fitted inhibition curve with a large enough effect in the signal ratio in the repeat runs (not every such curve was filed as active); inconclusive = weak or mixed curves; inactive = flat fitted curve, though single readings scatter; the % refers to the signal ratio.
# Target: Progesterone receptor (Homo sapiens) (UniProt P06401)
# Sequence (P06401 whole entry, looked up): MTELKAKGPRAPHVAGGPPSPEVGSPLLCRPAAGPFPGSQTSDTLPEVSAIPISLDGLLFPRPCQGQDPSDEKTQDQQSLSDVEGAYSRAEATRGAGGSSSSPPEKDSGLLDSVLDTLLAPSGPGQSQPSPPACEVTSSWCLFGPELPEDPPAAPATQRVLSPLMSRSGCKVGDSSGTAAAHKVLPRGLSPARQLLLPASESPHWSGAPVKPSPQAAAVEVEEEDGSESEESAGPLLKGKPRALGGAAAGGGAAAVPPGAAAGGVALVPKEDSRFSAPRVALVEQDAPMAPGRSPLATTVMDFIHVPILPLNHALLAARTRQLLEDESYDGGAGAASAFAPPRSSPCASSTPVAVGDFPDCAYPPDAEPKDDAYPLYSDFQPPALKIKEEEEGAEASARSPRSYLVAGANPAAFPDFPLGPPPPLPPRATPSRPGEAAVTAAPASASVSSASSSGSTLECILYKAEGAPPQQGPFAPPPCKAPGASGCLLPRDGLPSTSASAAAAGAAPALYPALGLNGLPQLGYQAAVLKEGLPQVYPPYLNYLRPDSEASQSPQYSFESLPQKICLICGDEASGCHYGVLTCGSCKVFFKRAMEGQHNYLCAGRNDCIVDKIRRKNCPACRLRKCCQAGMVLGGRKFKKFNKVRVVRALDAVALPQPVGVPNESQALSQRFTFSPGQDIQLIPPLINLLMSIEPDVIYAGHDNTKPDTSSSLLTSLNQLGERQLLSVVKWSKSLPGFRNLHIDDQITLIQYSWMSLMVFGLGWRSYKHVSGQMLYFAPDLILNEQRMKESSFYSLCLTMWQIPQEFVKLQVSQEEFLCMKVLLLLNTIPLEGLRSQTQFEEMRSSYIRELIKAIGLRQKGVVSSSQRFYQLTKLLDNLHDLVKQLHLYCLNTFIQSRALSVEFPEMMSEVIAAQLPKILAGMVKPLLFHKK
# Experiment: qHTS assay to identify small molecule antagonists of the progesterone receptor (PR) signaling pathway (AID 1346795)
# Settings: PR-UAS-bla HEK293T, beta-lactamase FRET ratio, 16 h; series mostly up to 92.4 µM
# From the text: National Center for Advancing Translational Sciences [NCATS]
# NIH Chemical Genomics Center [NCGC]
# U.S. Environmental Protection Agency [EPA]
# National Institutes of Environmental Health Sciences [NIEHS]
# National Toxicology Program [NTP]
# U.S. Food and Drug Administration [FDA]
# Progesterone receptor (PR), a nuclear hormone receptor, plays an important role in development, metabolic homeostasis and reproduction. […] Endocrine disrupting chemicals (EDCs) and their interactions with steroid hormone receptors like PR causes disruption of normal endocrine function. To identify the compounds that inhibit PR signaling, a PR-UAS-bla GripTite cell line i.e. PR-UAS-bla HEK293T (Invitrogen, Carlsbad, CA, USA) containing a beta-lactamase reporter gene under the control of an Upstream Activator Sequence (UAS) was used to screen Tox21 10K compound library.
# Tox21 Assay Protocol Summary:
# PR-UAS-bla HEK293T cells were dispensed at 3,000 cells/4 uL of assay medium containing 2% charcoal stripped FBS per well into black wall/clear-bottom 1536-well plates using a Multidrop Combi (ThermoFisher Scientific, Waltham, MA) dispenser. After the assay plates were incubated at a 37C and 5% CO2 for 6 hr, 23 nL of compounds dissolved in DMSO, positive controls or DMSO only was transferred to the assay plate by a Pintool station (Kalypsys, San Diego, CA), followed by addition of 1 uL (1nM as final concentration) of Promegestone (R5020) in assay medium using a BioRAPTR FRD (Flying Reagent Dispenser, Aurora Discovery, San Diego, CA). The plates were incubated at 37C and 5% CO2 for 16 hr. Then 1 uL of LiveBLAzer B/G FRET substrate was added using a FRD. After the plates were incubated at room temperature for 2 hours, fluorescence intensity was measured by an Envision plate reader (PerkinElmer, Shelton, CT).
# Potency is read from the fitted curve at half-maximal effect.
row,SMILES,Potency
1,CCCCC/C=C\C/C=C\CCCCCCCC(=O)OC,inactive
2,O=S(=O)(Oc1ccc(Cl)cc1Cl)c1ccccc1,8.78 µM (active) and 12.2 µM (active)
3,CC(C)(C)C1CCC(O)CC1 (stereo not given),inactive
4,CN(C)c1cccc(O)c1,inactive
5,CC(C)(N=C=O)c1cccc(C(C)(C)N=C=O)c1,inactive
6,CC1COc2ccccc2N1C(=O)C(Cl)Cl (stereo not given),30.6 µM (active) and 24.3 µM (active)
7,CC1=CC[C@H]2C[C@@H]1C2(C)C,inactive
8,CS(=O)(=O)c1ccc([C@@H](O)[C@@H](CO)NC(=O)C(Cl)Cl)cc1,inactive
9,CCOC(=O)C1OC1c1ccccc1 (stereo not given),inactive
10,CC(C)NCC(O)COc1cccc2ccccc12 (stereo not given),inactive
11,Cc1ccc(C(=O)O)o1,inactive
12,C/C=C(C)/C=C/C=C(C)C,inactive
13,O=C1N=C(O)CN1/N=C/c1ccc(-c2ccc([N+](=O)[O-])cc2)o1,inactive
14,COCC(=O)O,inactive
15,C=C(C)C(=O)OCC(CC)(COC(=O)C(=C)C)COC(=O)C(=C)C,inactive
16,c1ccc2ccccc2c1,inactive
17,OCC1CCCO1 (stereo not given),inactive
18,CC(=O)Nc1ccc(C(=O)O)cc1,inactive
19,CCCCNC(N)=O,inactive
20,OCC#CCO,inactive

row,SMILES,Potency
1,CC1(C)CC(N=C=O)CC(C)(CN=C=O)C1 (stereo not given),inactive
2,CCCCC(CC)COC(C)=O (stereo not given),inactive
3,CCCCCC/C=C/CCCCCCCC(=O)O,inactive
4,NC(=O)/N=N/C(N)=O,inactive
5,CCc1ccccc1O,inactive
6,Cc1ccc(N)c(S(=O)(=O)O)c1,inactive
7,O=C(c1ccc(O)cc1)c1ccc(O)cc1O,19.5 µM (active)
8,CC(C)(CO)COC(=O)C(C)(C)CO,inactive
9,NS(=O)(=O)c1cc2c(cc1Cl)NC=NS2(=O)=O,inactive
10,O=C(O)c1cc(-c2ccccc2)nc2ccccc12,inactive
11,CC1=C(/C=C/C(C)=C/C=C/C(C)=C/CO)C(C)(C)CCC1,inactive
12,CN(CCOc1ccc(CC2SC(=O)NC2=O)cc1)c1ccccn1 (stereo not given),48.3 µM (active) and inactive
13,C=CC(=O)OCCCCCCCC(C)C,inactive
14,Clc1cc(Cl)c(Cl)cc1Cl,inactive
15,C=C(C)C(=O)OCCCCCCCCCCCC,inactive
16,NCCc1ccc(O)c(O)c1,inactive
17,CC(=O)[C@@]1(O)CC[C@H]2[C@@H]3CCC4=CC(=O)CC[C@]4(C)[C@H]3CC[C@@]21C,inactive
18,NCCNCCNCCNCCN,inactive
19,OCCOCCOCCOCCO,inactive
20,CCCCCCC(C)(C)S,inactive
